About 540 (0.16%) of roughly 330,000 compounds were called active.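 The calls were made as follows: active = activation factor of the enzyme at least 2-fold when tested at 20 µM; inactive = the rest.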 The entries come from a sample that favours actives as a whole.

For the test, the target named is Intestinal-type alkaline phosphatase (Homo sapiens) (UniProt P09923). The experiment in a line: human IAP activators, primary screen, biochemical, luminescence, uHTS (AID 2524). To be noted: purified human IAP, CDP-Star luminescence, 30 min; at 10 µM; stronger effect = higher value; 1 = vehicle-only enzyme, 0 = enzyme-free background.
Intestinal-type alkaline phosphatase (Homo sapiens), sequence (P09923 whole entry, looked up): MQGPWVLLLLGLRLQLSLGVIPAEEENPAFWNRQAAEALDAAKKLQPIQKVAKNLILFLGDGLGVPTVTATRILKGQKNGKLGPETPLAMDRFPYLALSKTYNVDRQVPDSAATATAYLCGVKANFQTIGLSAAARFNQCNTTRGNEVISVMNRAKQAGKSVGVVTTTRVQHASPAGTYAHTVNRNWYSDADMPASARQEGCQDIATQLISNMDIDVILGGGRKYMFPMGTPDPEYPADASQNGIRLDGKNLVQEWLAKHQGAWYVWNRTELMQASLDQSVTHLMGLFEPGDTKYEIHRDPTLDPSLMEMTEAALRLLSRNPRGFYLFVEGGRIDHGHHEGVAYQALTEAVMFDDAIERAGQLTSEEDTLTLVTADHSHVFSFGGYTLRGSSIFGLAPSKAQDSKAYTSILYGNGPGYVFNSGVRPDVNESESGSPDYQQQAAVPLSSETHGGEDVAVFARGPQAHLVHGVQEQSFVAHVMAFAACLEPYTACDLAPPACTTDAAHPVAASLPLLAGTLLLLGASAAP
Regarding `COc1ccc(CC(=O)Nc2c3c(nn2-c2cccc(Cl)c2)CS(=O)C3)cc1` (centres undefined), the activation factor is 1.09 (inactive).

For the compound `Cc1ccc(Cl)c(NC(=O)CN(C)CC(=O)Nc2ccc(F)c(F)c2F)c1Cl`, the activation factor is 1.68 (inactive).

Regarding `C=CCOc1cccc(CNn2cn[nH]c2=S)c1`, the activation factor was 0.895 (inactive).

As to `CN=C(Nc1cccc(S(=O)(=O)N2CCOCC2)c1)c1ccccc1`, the activation factor was 0.956 (inactive).

For the compound `Cc1ccc(NC(=O)CCN2C(=O)c3ccccc3C2=O)cc1C`, the activation factor is 0.917 (inactive).

For `COC(=O)c1cccc(N(C(=O)CNC(=O)c2cccs2)C(C(=O)NCC2CCCO2)c2ccc(OC)c(OC)c2)c1` (centres undefined), the activation factor is 0.951 (inactive).

For the compound `COc1ccc(C(=O)NC2CC(C)(C)Cc3c2cnn3-c2ccccc2)c(OC)c1` (centres undefined), the activation factor was 1.07 (inactive).

In the case of `COc1cc(NS(=O)(=O)c2ccc(N/C=C(\C=O)c3nc4cc(Cl)ccc4o3)cc2)nc(OC)n1`, the activation factor was 1.26 (inactive).

Turning to `CC(C)n1cnc2c(NCc3ccccc3)cc(N[C@@H](CO)Cc3ccccc3)cc21`, the activation factor is 0.984 (inactive).

As to `CCCN(CCC)CC(O)COc1ccccc1C(=O)Nc1ccccc1` (centres undefined), the activation factor was 0.915 (inactive).

`COc1ccc(S(=O)(=O)N2CCN(CC(=O)NCC3(N4CCOCC4)CCCCC3)CC2)cc1`: the activation factor is 0.925 (inactive).

Turning to `Cn1cnnc1SCC(=O)NNC(=O)COc1ccc(Br)cc1`, the activation factor is 1.79 (inactive).

Regarding `O=C(NCc1ccccn1)Nc1ccc(Cl)cc1`, the activation factor was 1.08 (inactive).

For `O=C(COC(=O)/C=C/c1nc2ccccc2s1)Nc1ccccc1Oc1ccccc1`, the activation factor is 0.94 (inactive).

For the compound `OC(c1nc2ccc(F)cc2[nH]1)C(O)c1nc2ccc(F)cc2[nH]1` (centres undefined), the activation factor is 3.62 (active).

In the case of `COc1cc(/C=N\NC(=O)C2C(=O)NCC2c2ccccc2)cc(OC)c1O` (centres undefined), the activation factor is 0.911 (inactive).

As for `CC(Oc1ccc(F)cc1F)C(=O)/C=C/N(C)C` (centres undefined), the activation factor was 1.1 (inactive).

In the case of `Cc1ccc(S(=O)(=O)N2[C@@H](c3cccc(Cl)c3)C(C(=O)O)=CC[C@H]2c2ccc(Cl)c(Cl)c2)cc1`, the activation factor is 1.09 (inactive).

In the case of `COc1cccc(-c2cccc(NC(=O)C3CCN(C4CCC4)CC3)c2)c1`, the activation factor was 1.23 (inactive).

As for `O=C(OCC1O[C@@H](OC(=O)c2cc(O)c(O)c(O)c2)[C@@H](OC(=O)c2cc(O)c(O)c(O)c2)[C@@H](OC(=O)c2cc(O)c(O)c(O)c2)[C@@H]1OC(=O)c1cc(O)c(O)c(O)c1)c1cc(O)c(O)c(O)c1` (some centres undefined), the activation factor is 3.98 (active).

Take `O=C(COc1ccc(Cl)cc1)NCCS(=O)(=O)N1CCN(c2ccc(F)cc2)CC1`: the activation factor is 0.818 (inactive).

For `COCCNS(=O)(=O)c1cc(Br)ccc1OC`, the activation factor was 0.874 (inactive).

Consider `C#CCOCCOCCOCCNc1nc(N2CCN(C(=O)CCCCCCCCCCNC(=O)Cn3cc(CCCCCN)nn3)CC2)nc(N2CCN(C(=O)CCCCCCCCCCNC(=O)[C@H](CO)n3cc(CCCSC)nn3)CC2)n1`, for which the activation factor was 0.934 (inactive).

For the compound `O=C(Nc1ccccc1C(F)(F)F)N1CCCC1c1cccnc1` (centres undefined), the activation factor was 0.942 (inactive).

As to `O=C(Nc1ccon1)c1nc[nH]c1C(=O)NCc1ccccc1`, the activation factor is 2.43 (active).

Take `O=C(CSc1nnnn1C1CCCC1)Nc1ccc2c(c1)OCCO2`: the activation factor is 0.96 (inactive).

With `CC(C)(C)OC(=O)NCCCCCNC(=O)c1nc[nH]c1C(=O)NCc1ccccc1`, the activation factor is 1.26 (inactive).

In the case of `COc1ccc(CCC(C)N2CCc3ccccc3C2)cc1` (centres undefined), the activation factor was 0.983 (inactive).

Take `CN(C)c1nccc(NCc2ccccc2)c1C#N`: the activation factor is 1.01 (inactive).

In the case of `CN(C)C(=O)c1nc2ccc(Cl)cn2c1CNCc1cccc(OC(F)(F)F)c1`, the activation factor is 0.976 (inactive).

Take `Cc1ccc(CNCc2ccc3c(c2)OCO3)c(C)c1`: the activation factor is 1.06 (inactive).

Turning to `CCCCN(CCCC)CCNC(=O)CN1C(=O)COc2ccc(S(=O)(=O)N3CCOCC3)cc21`, the activation factor was 0.976 (inactive).

For `[2H]C(CCOS(N)(=O)=O)c1ccccc1` (centres undefined), the activation factor was 0.959 (inactive).

Turning to `O=[N+]([O-])c1ccc2nc(-c3ccccn3)[nH]c2c1`, the activation factor was 1.4 (inactive).

In the case of `O=C(O)CSC(NC(=O)c1cccnc1)(C(F)(F)F)C(F)(F)F`, the activation factor was 0.961 (inactive).

For `Cc1cccc(NC(=O)c2nc[nH]c2C(=O)NCC(=O)OCc2ccccc2)c1`, the activation factor was 1.09 (inactive).

On to `O=C(Nc1cccc(-c2cccc(Cl)c2)c1)C1CCN(C2CCC2)CC1`, for which the activation factor was 4.26 (active).

`CCOCCCn1c(SCC(=O)Nc2cc(OC)ccc2OC)nc2ccccc2c1=O`: the activation factor is 0.95 (inactive).

As for `O=C(c1cc(COc2c(F)cccc2F)on1)N1CCSCC1`, the activation factor is 1.07 (inactive).

`Cc1ccccc1N1C(=O)C(Oc2ccc(Cl)cc2)C1CNCC1CCCO1` (centres undefined): the activation factor was 0.957 (inactive).

`CCC(C(=O)OCC(=O)Nc1ccc(C(=O)Nc2ccc(OC)cc2)cc1)c1ccccc1` (centres undefined): the activation factor was 1.08 (inactive).

In the case of `COc1ccc(N(CC(=O)NCCSCc2cccc(Cl)c2)S(C)(=O)=O)cc1`, the activation factor was 1.4 (inactive).

With `O=C(NNC(=S)Nc1ccccc1)c1cccc(S(=O)(=O)N2CCOCC2)c1`, the activation factor was 2.01 (active).

For the compound `CCCc1ccc(C(=O)COC(=O)CN2C(=O)NC3(CCCCC3C)C2=O)cc1` (centres undefined), the activation factor was 1.11 (inactive).

In the case of `Cc1cc2c(cc1C)[n+](C)cn2CC(O)COCC1CC=CCC1` (centres undefined), the activation factor was 0.897 (inactive).

On to `C#CCOCCOCCOCCNc1nc(N2CCN(C(=O)CCCCCCCCCCNC(=O)[C@H]([C@@H](C)CC)n3cc(CCCCN=C(N)N)nn3)CC2)nc(N2CCN(C(=O)CCCCCCCCCCNC(=O)[C@H](CO)n3cc(CCCSC)nn3)CC2)n1`, for which the activation factor was 2.98 (active).

In the case of `CC(=O)Nc1cccc(OCC(=O)/C=C2\N(C)c3ccccc3C2(C)C)c1`, the activation factor is 0.862 (inactive).

`CCOC(=O)CNC(=O)/C=C/c1c(Cl)cccc1Cl`: the activation factor is 0.968 (inactive).

Consider `CCn1cc(CN2CCC(C(=O)Nc3cccc(-c4cccc(Cl)c4)c3)CC2)cn1`, for which the activation factor was 1.12 (inactive).

Consider `CC(CCN1CCN=C1N(C)C)c1ccccc1` (centres undefined), for which the activation factor is 0.995 (inactive).

For the compound `COC(C[C@@H](O)[C@H](C)[C@H](O)COCc1ccccc1)OC`, the activation factor was 0.977 (inactive).

Take `Cc1ccc(OCCCCN2CCCCC2)c(Br)c1`: the activation factor is 1.08 (inactive).

On to `COC(=O)Nc1sc2nc(C)cc(C)c2c1-n1cccc1`, for which the activation factor was 0.984 (inactive).

Regarding `CC(C)n1ncc2c(C(=O)Nc3ccc(CC#N)cc3)cc(C3CC3)nc21`, the activation factor was 0.958 (inactive).

As to `O=C(CN1CCC(NC(=O)Nc2ccccc2)CC1)Nc1cccc([N+](=O)[O-])c1`, the activation factor is 0.94 (inactive).

With `Cc1ccc(NC(=O)c2nc[nH]c2C(=O)N[C@@H](CCCCNC(=O)OC(C)(C)C)C(=O)OC(C)(C)C)cc1`, the activation factor is 1.3 (inactive).

With `Oc1ccc(-c2cccc(-c3ccc(O)cc3)c2)cc1`, the activation factor is 1.01 (inactive).

As for `CC(C)CC(N=C1NC(C)(C)Cc2ccccc21)C(=O)O` (centres undefined), the activation factor is 0.9 (inactive).

Consider `CN1CCN(Cc2c(C(=O)N3CCc4ccccc4C3)nc3ccc(Cl)cn23)CC1`, for which the activation factor is 1.33 (inactive).

For the compound `CNC(=O)CN1C(=O)NC(c2ccccc2)(c2ccccc2)C1=O`, the activation factor was 1.05 (inactive).

Turning to `O=C(Nc1ccc(N2CCOCC2)cc1)c1cccc(S(=O)(=O)N2CCOCC2)c1`, the activation factor is 1.08 (inactive).

Regarding `Cc1cccc(NS(=O)(=O)c2ccc(C)c(C(N)=O)c2)c1`, the activation factor is 1.05 (inactive).

Turning to `CCOc1ccc2[nH]c(C(=O)N/N=C/c3cccc(OC)c3OC)cc2c1`, the activation factor is 0.924 (inactive).

In the case of `Cn1c(N)c(C(=O)COC(=O)C23CC4CC(CC(C4)C2)C3)c(=O)n(C)c1=O`, the activation factor is 0.895 (inactive).

Regarding `CC(C)NC(=O)NCCCCCCS(C)=O` (centres undefined), the activation factor was 1.08 (inactive).

Take `O=C(NC(=S)Nc1ccccc1C(=O)O)c1ccc(-c2ccc(Br)cc2)o1`: the activation factor is 0.945 (inactive).

Consider `CC(=O)Nc1ccc(NC(=O)COc2ccc(-c3ccccc3)cc2)cc1`, for which the activation factor was 0.914 (inactive).

Regarding `COc1ccc(C(=O)NC2CC(C)(C)Cc3c2cnn3-c2ccccc2C)o1` (centres undefined), the activation factor was 1.38 (inactive).

As to `CCCCC(=O)NNC(=S)NC(=O)C(c1ccccc1)c1ccccc1`, the activation factor was 1.36 (inactive).

For `C[C@H](NC(=O)c1[nH]cnc1C(=O)Nc1nccs1)c1ccccc1`, the activation factor was 2.51 (active).

For the compound `N=c1c2c(-c3ccccc3)c(-c3ccccc3)n(Cc3ccccc3)c2ncn1CCCO`, the activation factor was 1.11 (inactive).

With `O=C(c1ccc(Br)o1)N(c1ccccn1)C1CCCCC1`, the activation factor was 1.04 (inactive).

In the case of `CCOC(=O)c1ccc(NC(=O)c2nc[nH]c2C(=O)NCc2ccccc2)cc1`, the activation factor was 1.59 (inactive).

For the compound `Cc1ccc(NC(=O)CN2C(=O)NC(C)(c3ccc(Cl)cc3)C2=O)c(Br)c1` (centres undefined), the activation factor was 1 (inactive).

Consider `CCCCN1C(=O)CC(N2CCOCC2)C1=O` (centres undefined), for which the activation factor is 1.04 (inactive).

On to `Cn1c(=O)c2c(nc(NCCc3ccccc3)n2Cc2ccccc2)n(C)c1=O`, for which the activation factor is 0.914 (inactive).

For the compound `Cc1cnc(C(=O)OCC(=O)Nc2ccc(Cl)cc2Cl)cn1`, the activation factor was 1.07 (inactive).

Consider `CCOC(=O)c1sc(NC(=O)CSc2nc(C)cc(C(F)(F)F)n2)c(C#N)c1C`, for which the activation factor is 0.888 (inactive).

For the compound `Cn1c(=O)c2c(nc(N/N=C/c3cccs3)n2Cc2ccc(Br)cc2)n(C)c1=O`, the activation factor was 2.42 (active).

For `Cc1cccc(C(=O)N[C@H](C(=O)NCc2cccs2)C(C)C)c1`, the activation factor is 1.11 (inactive).

On to `COc1ccccc1N(C)S(=O)(=O)c1ccc(C(=O)N2CCC(C(N)=O)CC2)cc1`, for which the activation factor was 0.887 (inactive).

With `COc1cccc(NC(=O)CN(C)C(=O)c2ccccc2CCc2ccccc2)c1`, the activation factor is 1.1 (inactive).

Take `CC(=O)NC1C(Oc2ccc(C=O)cc2)OC(COC(C)=O)C(OC(C)=O)C1OC(C)=O` (centres undefined): the activation factor was 1.03 (inactive).

With `NC(=O)COc1ccc(NC(=O)c2ccccc2-c2ccccc2)cc1`, the activation factor was 2.12 (active).

Consider `CC(=O)N1CCN(C(=O)c2cccc(S(=O)(=O)Nc3ccc(C)cc3)c2)CC1`, for which the activation factor is 1.16 (inactive).

On to `Cn1cnnc1SCC(=O)Nc1ccc(N2CCOCC2)cc1`, for which the activation factor is 1.03 (inactive).

As for `O=C(O)CSCc1ccc(C(=O)O)o1`, the activation factor was 0.943 (inactive).

As to `CN(C)C(=O)c1cccn(Cc2cccc(C(F)(F)F)c2)c1=O`, the activation factor was 1.24 (inactive).

Turning to `Cc1ccc(NC(=O)c2cc(-c3ccccc3O)n[nH]2)cc1C`, the activation factor was 2.39 (active).

Consider `Cc1ccc(O)c(-c2cc(C(=O)NCc3ccccc3)[nH]n2)c1`, for which the activation factor is 2.06 (active).

`Cc1cc(C(=O)NC2CC(C)(C)Cc3c2cnn3-c2ccccc2)n[nH]1` (centres undefined): the activation factor was 2.15 (active).

As to `Cc1ccc(C)c(NC(=O)c2cc(-c3cc(C)cc(C)c3O)n[nH]2)c1`, the activation factor was 1.49 (inactive).

For the compound `c1ccc2[nH]c(-c3nc4ccccc4[nH]3)nc2c1`, the activation factor was 2.1 (active).

In the case of `Cc1ccc(S(=O)(=O)N/N=C(\c2ccccc2)C2CC2)cc1`, the activation factor is 1.3 (inactive).

(Values after PubChem BioAssay AID2524 (Sanford-Burnham Center for Chemical Genomics, 2010).)
